# Calls of active or inactive are those of the source. How the calls were made is not given here.
# Assay: Vero 76 cell cytotoxicity, dose response, cytotoxicity control for VEEV inhibitor project, set 9 (AID 651930)
# Conditions: Vero 76 cytotoxicity; series mostly up to 25 µM; viability: at the top concentration
row,SMILES,viability
1,CCN1CCN(Cc2nc3ccc(C(=O)O)cc3c(=O)n2-c2ccccc2)CC1,87.7% (inactive)
2,CN1CCN(C)C(=Nc2ccc(C#N)cc2C(=O)Nc2cccc(F)c2)C1,84.5% [at 50 µM] (inactive)
3,COc1ccc(-n2c(CN3CCNCC3)nc3ccc([N+](=O)[O-])cc3c2=O)cc1,85.9% (inactive)
4,CCN1CCN(Cc2nc3ccc(-c4cccnc4)cc3c(=O)n2-c2ccccc2)CC1,87.1% (inactive)
5,CCN1CCN(C)CC1=Nc1ccc([N+](=O)[O-])cc1C(=O)Nc1ccccc1,93.7% [at 50 µM] (inactive)
6,O=c1nc(Nc2ccccc2OCc2ccccc2)sc2ncccc12,92.6% (inactive)
7,CCN1CCN(CC2Nc3ccc([N+](=O)[O-])cc3C(=O)N2c2ccccc2F)CC1 (stereo unspecified),86% (inactive)
8,CCN1CCN(Cc2nc3ncccc3c(=O)n2-c2ccccc2)CC1,94.2% (inactive)
9,CN(C)c1ccc(-n2c(CN3CCNCC3)nc3ccc([N+](=O)[O-])cc3c2=O)cc1,84.7% (inactive)
10,CCN1CCN(Cc2nc3ccc(C#N)cc3c(=O)n2-c2ccccc2)CC1,87.5% (inactive)
11,COc1ccc(NC(=O)c2cc([N+](=O)[O-])ccc2N=C2CN(C)CCN2C)cc1,90.4% [at 5 µM] (inactive)
12,CCN1CCN(Cc2nc3c([N+](=O)[O-])cccc3c(=O)n2-c2ccccc2)CC1,84.3% (inactive)
13,CCN1CCN(c2nc3ccc([N+](=O)[O-])cc3c(=O)n2-c2ccccc2)CC1,94.8% (inactive)
14,CCN1CCN(Cc2nc3ccc([N+](=O)[O-])cc3c(=O)n2-c2ccccc2)CC1,96.5% (inactive)
15,COc1ccccc1-n1c(CN2CCNCC2)nc2ccc([N+](=O)[O-])cc2c1=O,75.6% (inactive)
16,CNCCN(C)Cc1nc2ccc(C#N)cc2c(=O)n1-c1ccccc1F,90.3% [at 50 µM] (inactive)

# Source: PubChem BioAssay AID651930 (Southern Research Specialized Biocontainment Screening …, 2012)
